The values that follow come from PubChem BioAssay.

Active and inactive are the calls of the source.

A short description of assay [1]: binders of probe aFSTL3 on microarray, primary screen, stem cell growth factor project, biochemical, small-molecule microarray, fluorescence 635/667 (AID 1064).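 Also: measures binding of the biotinylated anti-FSTL3 antibody to printed compounds.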 As to conditions: higher = more signal.
A short description of assay [2]: binders from COS7 lysate, DM2A8 probe, primary screen, torsin A project, cell lysate, small-molecule microarray, fluorescence 635/667 (AID 1065). Particulars: higher = more signal, COS7 lysate expressing mutant human TOR1A.
The nature of assay [3]: binders of probe aFGF2 on microarray, primary screen, stem cell growth factor project, biochemical, small-molecule microarray, fluorescence 635/667 (AID 1067).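 Also: measures binding of biotinylated aFGF2 protein to printed compounds on slides; z-score merges feature fluorescence and signal-to-noise across triplicate slides.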 Particulars: higher = more signal.
Assay [4] can be described thus: binders of probe aFGF10 on microarray, primary screen, stem cell growth factor project, biochemical, small-molecule microarray, fluorescence 635/667 (AID 1071).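 Also: score merges 667 nm spot intensity and signal to noise from triplicate slides.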 Particulars: higher = more signal.
The target of assay [5] is Neurogenic locus notch homolog protein 2 (Homo sapiens) (UniProt Q04721). The assay can be described thus: Notch2 binders on small-molecule microarrays, primary screen, biochemical, small-molecule microarray, 635 nm fluorescence, stem cell growth factors (AID 1073). As to conditions: Notch2 binding, higher = more signal.
Assay [6] concerns the target Pro-neuregulin-1, membrane-bound isoform (Homo sapiens) (UniProt Q02297). The assay can be described thus: NRG1 binders on small-molecule microarrays, primary screen, psychiatric disease protein project, biochemical, small-molecule microarray, fluorescence 635/667 (AID 1075).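 Also: score combines 667 nm spot fluorescence with signal to noise.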 Particulars: NRG1 binding, 635 nm fluorescence, higher = more signal.
Assay [7] deals with Neuregulin-1 EGF-like domain. The assay can be described thus: binders of neuregulin-1 EGF-like domain, primary screen, biochemical, small-molecule microarray, 635 nm fluorescence (AID 1081).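 Also: binding of the protein to compounds printed on small-molecule microarray slides.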 Particulars: small-molecule microarray binding, higher = more signal.
The nature of assay [8]: FRG1 promoter luciferase signal modulators, primary screen, FRG1 inhibition for FSHD, cell-based, C2C12 myotubes, firefly/Renilla luciferase, luminescence (AID 1084). As to conditions: higher = more signal, called active from +8 up or from −8 down.
The nature of assay [9]: binders of probe aFST on microarray, primary screen, stem cell growth factor project, biochemical, small-molecule microarray, fluorescence 635/667 (AID 1086).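 Also: score merges 667 nm fluorescence with signal-to-noise of each printed compound spot.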 As to conditions: higher = more signal.
A short description of assay [10]: binders of probe aHhip on microarray, primary screen, stem cell growth factor project, biochemical, small-molecule microarray, fluorescence 635/667 (AID 1087).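 Also: score merges spot fluorescence at 667nm with spot signal to noise ratio.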 Particulars: higher = more signal.

Pro-neuregulin-1, membrane-bound isoform (Homo sapiens), sequence (Q02297 whole entry, looked up, the tested form may be a part, canonical isoform): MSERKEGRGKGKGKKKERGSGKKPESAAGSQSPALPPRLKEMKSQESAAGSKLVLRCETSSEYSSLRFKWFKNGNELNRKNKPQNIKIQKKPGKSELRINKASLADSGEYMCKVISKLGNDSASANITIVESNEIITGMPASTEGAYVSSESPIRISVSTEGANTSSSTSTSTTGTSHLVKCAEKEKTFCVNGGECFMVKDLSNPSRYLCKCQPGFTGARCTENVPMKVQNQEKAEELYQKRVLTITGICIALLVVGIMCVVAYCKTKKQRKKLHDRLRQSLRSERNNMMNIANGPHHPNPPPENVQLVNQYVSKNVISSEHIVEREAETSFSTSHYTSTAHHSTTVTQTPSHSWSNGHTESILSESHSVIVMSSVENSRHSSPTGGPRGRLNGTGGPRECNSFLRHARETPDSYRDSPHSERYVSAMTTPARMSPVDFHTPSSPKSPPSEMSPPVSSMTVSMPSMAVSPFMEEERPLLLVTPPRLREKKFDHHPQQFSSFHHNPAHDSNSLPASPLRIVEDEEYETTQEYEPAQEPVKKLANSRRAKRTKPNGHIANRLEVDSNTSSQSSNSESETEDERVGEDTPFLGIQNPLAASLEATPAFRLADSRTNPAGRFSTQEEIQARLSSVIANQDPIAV
Neurogenic locus notch homolog protein 2 (Homo sapiens), sequence (Q04721 whole entry, looked up, canonical isoform): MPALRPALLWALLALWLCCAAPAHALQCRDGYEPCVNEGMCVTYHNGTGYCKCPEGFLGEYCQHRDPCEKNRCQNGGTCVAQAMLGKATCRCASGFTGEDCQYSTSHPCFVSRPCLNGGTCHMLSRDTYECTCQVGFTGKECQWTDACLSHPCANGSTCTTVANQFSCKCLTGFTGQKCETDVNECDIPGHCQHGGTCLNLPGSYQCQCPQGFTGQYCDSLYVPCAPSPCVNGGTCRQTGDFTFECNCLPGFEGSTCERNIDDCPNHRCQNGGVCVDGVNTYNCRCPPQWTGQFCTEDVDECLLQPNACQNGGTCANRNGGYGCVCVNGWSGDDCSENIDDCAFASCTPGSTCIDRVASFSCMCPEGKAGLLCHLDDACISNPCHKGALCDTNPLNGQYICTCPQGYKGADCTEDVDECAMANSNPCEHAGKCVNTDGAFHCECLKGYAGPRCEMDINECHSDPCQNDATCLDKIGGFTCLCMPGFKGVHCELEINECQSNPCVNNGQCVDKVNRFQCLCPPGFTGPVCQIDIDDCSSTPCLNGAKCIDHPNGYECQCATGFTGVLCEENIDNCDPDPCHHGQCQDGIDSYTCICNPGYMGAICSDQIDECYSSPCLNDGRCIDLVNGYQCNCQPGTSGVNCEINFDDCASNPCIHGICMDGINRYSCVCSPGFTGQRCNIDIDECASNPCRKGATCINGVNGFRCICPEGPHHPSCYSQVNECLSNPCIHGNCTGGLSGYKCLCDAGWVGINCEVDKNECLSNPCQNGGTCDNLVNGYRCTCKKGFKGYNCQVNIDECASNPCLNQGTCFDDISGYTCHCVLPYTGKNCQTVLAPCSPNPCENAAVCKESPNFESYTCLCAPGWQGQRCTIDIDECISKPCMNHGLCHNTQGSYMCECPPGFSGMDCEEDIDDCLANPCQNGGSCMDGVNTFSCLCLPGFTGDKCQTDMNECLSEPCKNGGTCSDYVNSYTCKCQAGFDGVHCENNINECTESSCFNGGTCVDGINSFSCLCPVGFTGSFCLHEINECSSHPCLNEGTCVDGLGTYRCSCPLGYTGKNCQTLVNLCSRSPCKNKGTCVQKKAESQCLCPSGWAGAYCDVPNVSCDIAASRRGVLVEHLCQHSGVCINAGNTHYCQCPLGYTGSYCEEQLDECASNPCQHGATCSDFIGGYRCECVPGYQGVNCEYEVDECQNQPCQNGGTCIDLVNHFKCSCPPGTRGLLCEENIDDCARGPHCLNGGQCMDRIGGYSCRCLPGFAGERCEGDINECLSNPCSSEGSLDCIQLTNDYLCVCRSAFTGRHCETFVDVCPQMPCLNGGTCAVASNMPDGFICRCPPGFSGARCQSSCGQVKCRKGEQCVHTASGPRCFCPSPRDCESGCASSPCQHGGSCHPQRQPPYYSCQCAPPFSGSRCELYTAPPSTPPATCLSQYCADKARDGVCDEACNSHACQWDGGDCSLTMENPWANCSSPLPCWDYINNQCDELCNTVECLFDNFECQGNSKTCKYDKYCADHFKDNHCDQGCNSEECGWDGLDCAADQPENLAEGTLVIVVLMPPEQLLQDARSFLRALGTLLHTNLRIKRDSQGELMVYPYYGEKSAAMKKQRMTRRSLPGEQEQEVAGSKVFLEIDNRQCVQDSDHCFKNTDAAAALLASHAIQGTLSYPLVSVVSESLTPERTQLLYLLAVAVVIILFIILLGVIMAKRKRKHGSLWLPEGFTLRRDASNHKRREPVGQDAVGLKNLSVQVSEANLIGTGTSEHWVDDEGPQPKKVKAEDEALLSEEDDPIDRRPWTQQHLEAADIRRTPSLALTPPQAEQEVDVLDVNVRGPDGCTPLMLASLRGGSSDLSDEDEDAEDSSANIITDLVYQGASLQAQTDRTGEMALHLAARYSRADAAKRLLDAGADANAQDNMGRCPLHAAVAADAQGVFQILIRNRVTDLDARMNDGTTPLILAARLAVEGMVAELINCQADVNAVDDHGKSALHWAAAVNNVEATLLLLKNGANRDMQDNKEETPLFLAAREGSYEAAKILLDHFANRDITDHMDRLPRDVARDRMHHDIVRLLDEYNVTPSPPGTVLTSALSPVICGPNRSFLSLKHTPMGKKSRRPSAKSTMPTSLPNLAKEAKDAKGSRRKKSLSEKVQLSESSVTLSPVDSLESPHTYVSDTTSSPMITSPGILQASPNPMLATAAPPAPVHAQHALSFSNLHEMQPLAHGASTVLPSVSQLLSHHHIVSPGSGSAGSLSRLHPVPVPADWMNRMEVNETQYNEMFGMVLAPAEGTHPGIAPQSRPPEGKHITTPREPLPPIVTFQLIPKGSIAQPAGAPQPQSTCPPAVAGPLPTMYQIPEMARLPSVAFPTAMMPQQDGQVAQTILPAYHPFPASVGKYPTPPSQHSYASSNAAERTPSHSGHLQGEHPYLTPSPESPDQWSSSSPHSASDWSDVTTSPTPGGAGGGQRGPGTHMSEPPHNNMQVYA

Consider `CO[C@@H]1COC(=O)CCC[C@@H](C)[C@H](OC)COC(=O)[C@H](Cc2ccccc2)NC(=O)CC=C[C@H]1C`, for which the composite z-score was -0.0731 in [1]; 1.42 in assay [2]; -0.186 in assay [3]; -0.904 in assay [4]; -1.13 in assay [5]; -0.87 in assay [6]. For the same compound, the composite z-score in [7] is -1.25; in [9], -0.104; in [10], -0.134. Moreover, the z-score in assay [8] was 0.0446 (inactive).

With `N#Cc1ccc(NN2C(C(O)c3cccc4ccccc34)C=CC3C(=O)N(c4ccccc4)C(=O)C32)cc1` (stereo not given), the composite z-score is -0.0622 in assay [1]; -0.182 in [2]; 0.158 in assay [3]; 0.829 in assay [4]; 1.65 in assay [5]; 1.63 in assay [6]. In addition, the values for the composite z-score in assay [7], in assay [9] and in assay [10] were 1.21, 0.889 and 0.0695, respectively. Further, the z-score in [8] is 0.025 (inactive).

Take `CCCC[C@H]1OB(O)C[C@H]2C1=C(C)C[C@H]1C(=O)N(C)C(=O)[C@H]12`: the composite z-score was -0.626 in assay [1]; 0.441 in assay [2]; -0.0562 in assay [3]; 0.719 in assay [4]; 1.09 in [5]; 0.053 in [6]. Besides, the figures for the composite z-score in assay [7], in [9] and in [10] were 0.938, 0.349 and -0.156, respectively. Moreover, the z-score in [8] is -0.252 (inactive).

`CCOC(=O)NN=C1C[C@@H](O)[C@@H](O)[C@@H]2[C@@H]3C(=O)N(C(C)(C)C)C(=O)[C@@H]3CC[C@@H]12`: the composite z-score was -0.295 in [1]; 0.721 in assay [2]; 0.0014 in [3]; 0.177 in [4]; 0.394 in [5]; -0.904 in assay [6]. Besides, the composite z-score was -1.83 in assay [7], 0.577 in [9] and -0.0994 in assay [10]. Also, the z-score in [8] is -0.0445 (inactive).

Turning to `CCCNC(=O)OC[C@H]1O[C@H](CCON=CC[C@@H]2C=C[C@H](OC(C)=O)[C@@H](COC(C)=O)O2)C=C[C@@H]1Oc1ccc(OC)cc1`, the composite z-score in [1] was -0.458; in assay [2], 0.453; in [3], -0.112; in assay [4], 0.423; in [5], 0.605; in assay [6], -0.367. Besides, the composite z-score in assay [7] is 0.576; in assay [9], 0.014; in [10], -0.134. In assay [8], the z-score was 0.335 (inactive).

For the compound `CCCC[C@@H](O)C1=C(C)C[C@H]2C(=O)N(Cc3ccccc3)C(=O)[C@H]2[C@H]1CO`, the composite z-score is -0.531 in assay [1]; 0.709 in assay [2]; -0.0564 in [3]; 0.185 in assay [4]; -0.0286 in [5]; 0.0467 in assay [6]. The composite z-score in assay [7] is -0.322; in assay [9], -0.0982; in [10], -0.0237. Further, in [8], the z-score was 0.778 (inactive).

Turning to `CC(CCC(=O)OC[C@H]1O[C@H](C#Cc2ccccc2)C=C[C@@H]1Oc1ccc(C)cc1)=NOC[C@@H](O)[C@H]1O[C@@H]2OC(C)(C)O[C@@H]2[C@H]1O`, the composite z-score was -0.378 in [1]; -0.587 in assay [2]; -0.229 in [3]; -0.44 in [4]; -0.836 in assay [5]; -0.116 in [6]. For the same compound, the results for the composite z-score in [7], in [9] and in assay [10] were -0.0458, -0.865 and -0.172, respectively. The z-score in assay [8] was 0.0054 (inactive).

For `COC(=O)[C@@]1(Cc2ccc(F)cc2)[C@@H]2C(=CC(=O)[C@H]2CC(=O)C(=O)N(C)C)CN1C(=O)c1ccccc1`, the composite z-score in assay [1] was 0.581; in assay [2], -0.293; in assay [3], 0.293; in assay [4] it was 0.663; in assay [5], 1.71; in assay [6], 1.49. Besides, the composite z-score in assay [7] was 1.36; in [9] it was 1.45; in [10] it was 2.1. Further, in assay [8], the z-score was -0.524 (inactive).

With `Cn1c(=O)n2n(c1=O)[C@H]1[C@H](O)[C@@H]3O[C@@H]3C(=NOC[C@@H](O)COCc3ccco3)[C@H]1CC2`, the composite z-score in [1] is -0.319; in [2], 0.614; in assay [3], -0.0538; in assay [4], 0.296; in [5], 0.515; in assay [6], -0.218. For the same compound, the composite z-score in [7] turned out to be 0.276; in [9] it was 0.0036; in assay [10], 0.0373. Besides, the z-score in assay [8] is -0.532 (inactive).

For `O=C1C2C=CC(C(O)c3ccc([N+](=O)[O-])cc3)N(Nc3ccc([N+](=O)[O-])cc3)C2C(=O)N1c1ccccc1` (stereo not given), the composite z-score in [1] is 0.25; in [2], -0.0145; in assay [3], 0.154; in [4], 1.13; in assay [5] it was 1.63; in [6], 1.55. The composite z-score in assay [7] is 1.17; in assay [9], 1.02; in assay [10], 0.178. Moreover, in assay [8], the z-score is -0.164 (inactive).

In the case of `C[C@@H]1C=CCC(=O)OC[C@H](C)C(=O)N[C@@H](C)C(=O)OC1`, the composite z-score in assay [1] was -0.329; in [2], 0.907; in [3], -0.162; in [4], 0.0108; in assay [5], 0.0057; in assay [6], -0.313. Moreover, the composite z-score in [7] is -0.0497; in [9], 0.258; in assay [10], -0.069. Besides, in [8], the z-score is -0.98 (inactive).

Regarding `CCOC(=O)[C@H](CC(C)C)NC(=O)CCC1CC(OC(=O)NCc2cccc3ccccc23)CC2(CCCC(COC(=O)NCCN3CCOCC3)O2)O1` (stereo not given in full), the composite z-score in [1] is -0.589; in assay [2] it was 0.393; in [3], -0.0788; in assay [4], 0.497; in assay [5] it was 0.999; in assay [6], 0.442. Also, the figures for the composite z-score in assay [7], in assay [9] and in [10] were 0.983, 0.112 and 0.0176, respectively. Besides, the z-score in assay [8] is 0.986 (inactive).

`C[C@H](c1ccccc1)N1C(=O)[C@H]2[C@H]3[C@H](O)[C@H](O)CC(=O)[C@@H]3CC[C@H]2C1=O`: the composite z-score is -0.019 in assay [1]; 0.242 in assay [2]; -0.0675 in assay [3]; 0.341 in [4]; 0.433 in assay [5]; -0.117 in [6]. The composite z-score in [7] came to 0.263; in [9] it was 0.0924; in assay [10], 0.0274. The z-score in assay [8] was -0.243 (inactive).
